PubChem BioAssay AID837 (The Scripps Research Institute Molecular Screening Center, 2007)
Active and inactive are the calls of the source.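 How the source made its calls: active means relative FRET score above 0.01, or acceptor fluorescence over 30% below the sample-well median; inactive means the rest.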

Target: Protein Rev (Human immunodeficiency virus type 1 group M subtype B (isolate WMJ22)) (UniProt P05866)
Experiment: HIV-1 Rev-RRE binding inhibitors, retest, confirmation, biochemical, FRET, acceptor and relative FRET calls (AID 837);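 further: relative FRET combines rise in Cy5 acceptor with fall in fluorescein donor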
Settings: Fl-Rev peptide / Cy5-RRE RNA FRET, 1536-well; at 8 µM

Protein Rev (Human immunodeficiency virus type 1 group M subtype B (isolate WMJ22)), sequence (P05866 whole entry, looked up): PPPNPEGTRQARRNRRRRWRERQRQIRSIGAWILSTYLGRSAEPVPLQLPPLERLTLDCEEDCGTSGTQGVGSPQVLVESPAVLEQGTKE

SMILES	outcome
Cc1cc(-c2nc3c4c5c(sc4[nH]c(=O)n3n2)CCC5)c(C)o1	inactive
C[n+]1c2n(c3ccccc31)N=C(c1ccc(Cl)cc1)CS2	active
CCOc1cc(CNCCCN2CCOCC2)ccc1OCC(=O)Nc1cccc2ccccc12	inactive
NCCCCCc1nnc(SC/C=C/c2ccccc2)o1	inactive
Nc1nc(Nc2ccc(Cl)cc2)nc2ccccc12	active
CN1/C(=C\C=Nc2ccc3ccccc3c2)C(C)(C)c2ccccc21	inactive
Cc1ccc(C2NC(=O)c3c(sc4c3CCN(C)C4)N2)s1 (stereo not given)	inactive
COC(=O)c1c(C(=O)OC)n(CCCN)c2ccc(C)cc12	active
NCCCCCc1nnc(SCc2ccccc2Cl)o1	inactive
COc1ccc(C2N=C(N)N=C(N)N2c2ccc(C)cc2)cc1 (stereo not given)	active
CCN(CC)CCNC1=NCCn2c1cc1cc(OC)ccc12	active
O=C(Cn1cnc2ccccc2c1=O)N1CCOCC1	inactive
CC1=NOC(=O)/C1=C/c1ccc(N(C)C)cc1	active; fluoresces like the donor
Cc1cc(C)cc(NC2=NC3(CCCCC3)N=C(N)N2)c1	inactive
COc1cccc(Nc2nc(NCC3CCCO3)c3ccccc3n2)c1 (stereo not given)	inactive
C/C=C/c1ccc(OCCCNC2CCCC2)c(OC)c1	inactive
CCOC(=O)c1c(C)n(C)c2ccc(O)c(CN(C)C)c12	active
CCN(CC)CCOCCOc1cc(C)c(Cl)c(C)c1	inactive
CCOc1cc(-c2ccc(N)c(OCC)c2)ccc1N	active; fluoresces like the donor
CCOc1ccc2nc3ccc4[nH]onc4c3c2c1	inactive

SMILES	outcome
Cc1cc(Cl)c(OCCCNCc2ccccc2)c(Br)c1	inactive
CCCCN1C(=O)Cc2c1nc(N)c1c(N)nc(N(CCC)CCC)c(C#N)c21	inactive
CN(C)CC(O)COc1ccc(-c2ccc(C#N)cc2)cc1 (stereo not given)	active
Cc1cccc(NC2=NC3(CCCCC3)N=C(N)N2)c1C	inactive
FC(F)(F)c1cc(-c2ccco2)nc(NCc2ccc(Cl)cc2)n1	inactive
Cc1ccc(C(=O)/C=C/c2ccccc2)o1	inactive
COc1ccc(Nc2nc(N3CCCCC3)c3ccccc3n2)cc1	inactive
CC(C)(C)CC(C)(C)NCC(O)COc1c(F)cc(Br)cc1F (stereo not given)	inactive
O=C(Nc1nccs1)c1ccc(-c2ccccc2Cl)o1	inactive
CCN(CC)CC(O)COCCC12CC3CC(CC(C3)C1)C2 (stereo not given)	inactive
N=c1n(Cc2ccccc2)c2ccccc2n1CC(O)c1ccco1 (stereo not given)	inactive
CC(NCc1ccc(N(C)C)cc1)C1CC2CCC1C2 (stereo not given)	active
CCN(CC)CCCNC(=O)c1cc(-c2ccc(Cl)c(Cl)c2)on1	inactive
CCn1c(=N)n(CCOc2ccc(OC)cc2)c2ccccc21	inactive
CCCCNCCCOc1cccc(Cl)c1Cl	inactive
CCOC(=O)CSc1ccc(S(=O)(=O)N(C)C2CCCCC2)cc1[N+](=O)[O-]	inactive
CCC(C)(C)c1ccc(OCCN2C(=O)NC(C)(C)C2=O)cc1	inactive
CN(C)CCCNC(=O)c1ccc(-c2nc(-c3ccc(Cl)cc3)cs2)cc1	inactive
c1ccc(CSc2ncnc3c2cnn3Cc2ccccc2)cc1	inactive
CCCCCCCCOc1ccc(C2OC34CCCCC3C(C#N)(C#N)C2(C#N)C(=N)O4)cc1 (stereo not given)	inactive
